Counter-ions that a name gives are not always drawn. ± gives the standard deviation of the averaged measurements.
test system: E. coli TESEC Alr+ wild-type control; assay: growth (OD600 after 10 h); higher = more growth (less inhibition); conditions: compound 0.1 mM; raw OD600 reference: median of DMSO wells 0.49, cell-free background 0.052
Description: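 TESEC Mtb Alr E. coli (ΔaraC ΔtolC ΔentC Δalr ΔdadX, arabinose-inducible Mtb Alr) or the Alr+ wild-type control strain, grown in defined M9-fructose medium without D-alanine in 96-well plates with Prestwick library compounds at 0.1 mM and 1% DMSO. Low Alr induction is 0.1 µM arabinose and high induction is 10 mM arabinose.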

**Q.** With `CC1c2cccc(O)c2C(O)=C2C(=O)C3(O)C(O)=C(C(N)=O)C(=O)C(N(C)C)C3C(O)C21` (stereo not given) [Doxycycline hydrochloride] as the compound, how does the growth read?
**A.** 0.0579 ± 0.0011

**Q.** For `NC(=O)N1c2ccccc2CC(=O)c2ccccc21` [Oxcarbazepine], which growth is on record?
**A.** 0.601 ± 0.13

**Q.** `COC(=O)[C@H]1[C@H]2C[C@@H]3c4[nH]c5cc(OC)ccc5c4CCN3C[C@H]2C[C@@H](OC(=O)c2cc(OC)c(OC)c(OC)c2)[C@@H]1OC` [Reserpine] was tested. Which growth did it give?
**A.** 0.467 ± 0.014

**Q.** Which growth does the source give for `Cn1c(=O)c2c(ncn2CC2OCCO2)n(C)c1=O` [Doxofylline] here?
**A.** 0.475 ± 0.076

**Q.** `CC1(C)S[C@@H]2[C@H](NC(=O)Cc3ccccc3)C(=O)N2[C@H]1C(=O)O` [Benzylpenicillin sodium] was tested. Which growth did it give?
**A.** 0.533 ± 0.11

**Q.** Which growth does the source give for `COC(=O)N/N=C/c1c[n+]([O-])c2ccccc2[n+]1[O-]` [Carbadox] here?
**A.** 0.143 ± 0.0067

**Q.** How did the growth turn out when `CO[C@@]1(NC(=O)C2SC(=C(C(N)=O)C(=O)O)S2)C(=O)N2C(C(=O)O)=C(CSc3nnnn3C)CS[C@@H]21` (stereo not given in full) [Cefotetan] was run?
**A.** 0.0443 ± 0.00044

**Q.** How did the growth turn out when `CC(C)(C)NC(=O)[C@@H]1C[C@@H]2CCCC[C@@H]2CN1C[C@@H](O)[C@H](Cc1ccccc1)NC(=O)[C@H](CC(N)=O)NC(=O)c1ccc2ccccc2n1` [Saquinavir mesylate] was run?
**A.** 0.0807 ± 0.0042

**Q.** With `CC1CNc2c(cccc2S(=O)(=O)N[C@@H](CCCNC(=N)N)C(=O)N2CC[C@@H](C)C[C@@H]2C(=O)O)C1` (stereo not given in full) [Argatroban] as the compound, how does the growth read?
**A.** 0.429 ± 0.019

**Q.** How did the growth turn out when `O=C(NCCNCC(O)COc1ccc(O)cc1)N1CCOCC1` (stereo not given) [Xamoterol hemifumarate] was run?
**A.** 0.631 ± 0.0095

**Q.** Which growth does the source give for `CCCC1O[C@@H]2C[C@H]3[C@@H]4CCC5=CC(=O)C=C[C@]5(C)[C@H]4[C@@H](O)C[C@]3(C)[C@]2(C(=O)CO)O1` (stereo not given in full) [Budesonide] here?
**A.** 0.449 ± 0.02

**Q.** `OC[C@H]1O[C@@H](Oc2ccc(O)cc2)[C@H](O)[C@@H](O)[C@@H]1O` [Arbutin] was tested. Which growth did it give?
**A.** 0.499 ± 0.077

**Q.** For `CN1CCN(CCCN2c3ccccc3Sc3ccc(Cl)cc32)CC1` [Prochlorperazine dimaleate], which growth is on record?
**A.** 0.04753 ± 0.00025

**Q.** For `CCC(=O)[C@@]1(C)[C@H](C)C[C@H]2[C@@H]3CCC4=CC(=O)C=C[C@]4(C)[C@H]3[C@@H](O)C[C@@]21C` [Rimexolone], which growth is on record?
**A.** 0.459 ± 0.021

**Q.** With `Clc1ccc(CSC(Cn2ccnc2)c2ccc(Cl)cc2Cl)cc1` (stereo not given) [Sulconazole nitrate] as the compound, how does the growth read?
**A.** 0.0607 ± 0.0028

**Q.** Which growth does the source give for `Cc1c(-c2ccccc2)oc2c(C(=O)OCCN3CCCCC3)cccc2c1=O` [Flavoxate hydrochloride] here?
**A.** 0.414 ± 0.023

**Q.** With `CNCC[C@@H](Oc1cccc2ccccc12)c1cccs1` [(R)-Duloxetine hydrochloride] as the compound, how does the growth read?
**A.** 0.503 ± 0.049

**Q.** `Nc1ccc(O)c(C(=O)O)c1` [Mesalamine] was tested. Which growth did it give?
**A.** 0.554 ± 0.11

**Q.** `CC(C(=O)O)c1ccc(N2Cc3ccccc3C2=O)cc1` (stereo not given) [Indoprofen] was tested. Which growth did it give?
**A.** 0.486 ± 0.053

**Q.** With `CC1=C(C(=O)O)N2C(=O)[C@@H](NC(=O)[C@H](N)c3ccc(O)cc3)[C@H]2SC1` [Cefadroxil] as the compound, how does the growth read?
**A.** 0.606 ± 0.045

**Q.** With `COc1ccccc1OCC(O)CN1CCN(CC(=O)Nc2c(C)cccc2C)CC1` (stereo not given) [Ranolazine] as the compound, how does the growth read?
**A.** 0.471 ± 0.068

**Q.** `CC(=O)Nc1ccc(OCC(O)CNC(C)C)cc1` (stereo not given) [Practolol] was tested. Which growth did it give?
**A.** 0.643 ± 0.039

**Q.** How did the growth turn out when `CN(C)[C@@H]1C(=O)C(C(=O)NCNCCCC[C@H](N)C(=O)O)=C(O)[C@@]2(O)C(=O)C3=C(O)c4c(O)cccc4[C@@](C)(O)[C@H]3C[C@@H]12` [Lymecycline] was run?
**A.** 0.329 ± 0.017

**Q.** `CC(=O)N1CCN(c2ccc(OCC3COC(Cn4ccnc4)(c4ccc(Cl)cc4Cl)O3)cc2)CC1` (stereo not given) [Ketoconazole] was tested. Which growth did it give?
**A.** 0.0814 ± 0.011

**Q.** For `CN[C@@H]1[C@H](O[C@H]2[C@H](O[C@H]3[C@H](O)[C@@H](O)[C@H](NC(=N)N)[C@@H](O)[C@@H]3NC(=N)N)O[C@@H](C)[C@]2(O)CO)O[C@@H](CO)[C@H](O)[C@H]1O` [Dihydrostreptomycin sulfate], which growth is on record?
**A.** 0.0605 ± 0.0073

**Q.** How did the growth turn out when `CCCCc1ccc2[nH]c(NC(=O)OC)nc2c1` [Parbendazole] was run?
**A.** 0.496 ± 0.038

**Q.** Which growth does the source give for `NC[C@H]1CC[C@H](C(=O)O)CC1` [Tranexamic acid] here?
**A.** 0.456 ± 0.04

**Q.** How did the growth turn out when `C[C@H]1C[C@H]2[C@@H]3CCC4=CC(=O)C=C[C@]4(C)[C@@]3(F)[C@@H](O)C[C@]2(C)[C@@]1(O)C(=O)CO` [Betamethasone] was run?
**A.** 0.552 ± 0.02

**Q.** How did the growth turn out when `COc1cc(N)c(Cl)cc1C(=O)NC1CCN(CCCOc2ccc(F)cc2)CC1OC` (stereo not given) [Cisapride] was run?
**A.** 0.552 ± 0.1

**Q.** For `Cc1cccc(C)c1NC(=O)CN1CCN(CCCC(c2ccc(F)cc2)c2ccc(F)cc2)CC1` [Lidoflazine], which growth is on record?
**A.** 0.563 ± 0.013

**Q.** `CC(Oc1ccccc1)C(=O)N[C@@H]1C(=O)N2[C@@H]1SC(C)(C)[C@@H]2C(=O)O` (stereo not given in full) [Phenethicillin potassium salt] was tested. Which growth did it give?
**A.** 0.482 ± 0.075

**Q.** For `N=C(N)NCc1cccc(I)c1` [Iobenguane sulfate], which growth is on record?
**A.** 0.488 ± 0.019

**Q.** `O=C(Nc1ccc([N+](=O)[O-])cc1Cl)c1cc(Cl)ccc1O` [Niclosamide] was tested. Which growth did it give?
**A.** 0.053 ± 0.003

**Q.** With `CC(=O)OCC(=O)[C@@]1(O)CC[C@H]2[C@@H]3CCC4=CC(=O)C=C[C@]4(C)[C@@]3(F)[C@@H](O)C[C@@]21C` [Isoflupredone acetate] as the compound, how does the growth read?
**A.** 0.422 ± 0.029

**Q.** Which growth does the source give for `COc1ccccc1O` [Guaiacol] here?
**A.** 0.558 ± 0.079

**Q.** `CNCCCC1c2ccccc2C=Cc2ccccc21` [Protriptyline hydrochloride] was tested. Which growth did it give?
**A.** 0.558 ± 0.023

**Q.** How did the growth turn out when `Cc1cc(N)c2ccccc2[n+]1CCCCCCCCCC[n+]1c(C)cc(N)c2ccccc21` [Dequalinium dichloride] was run?
**A.** 0.0513 ± 0.0018

**Q.** How did the growth turn out when `CCOC(=O)[C@H](CCc1ccccc1)N[C@@H](C)C(=O)N1[C@H](C(=O)O)C[C@@H]2CCC[C@@H]21` [Ramipril] was run?
**A.** 0.586 ± 0.011

**Q.** How did the growth turn out when `Nc1ccccc1S(N)(=O)=O` [2-Aminobenzenesulfonamide] was run?
**A.** 0.566 ± 0.029

**Q.** `CC(=O)Oc1cccc2c1C(=O)c1c(OC(C)=O)cc(C(=O)O)cc1C2=O` [Diacerein] was tested. Which growth did it give?
**A.** 0.087 ± 0.0013

— the supplement of paper PMC9262897, “Low-cost anti-mycobacterial drug discovery using engineered E. coli” (Nature Communications, 2022)
